Screening results deposited in PubChem by Broad Institute.
This excerpt belongs to a sample that is enriched for hits.
Tgondii IFNg = T. gondii growth inhibition with IFN-gamma, primary screen, cell-based; Toxoplasma gondii growth in IFN-gamma-treated host cells; hits give low values; activity change, negative = inhibition, % (no concentration beside the values); 69,000 tested, 3.8% active; in the data active = activity change below about -70%, passing the limit was not always enough;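 note: host cells are HeLa cells infected with Toxoplasma gondii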
Starred values were filed as active, the others as inactive; ! = a repeat was not active.

SMILES	Tgondii IFNg
Nc1nc(Nc2ccc(S(N)(=O)=O)cc2)nn1C(=O)c1c(F)cccc1F	-72*
c1ccc(Oc2cccc3cccnc23)nc1	70
O=C(Cn1ncc2c(N3CCCC3)ncnc21)Nc1ccc(Oc2ccccc2)cc1	-60
CN(CCCn1cccn1)Cc1ccc2cccc(O)c2n1	-9
Cc1cccc(C2=NC3(CCN(Cc4ccccc4C)CC3)NC2=O)c1	-54
COc1ccc(CCC(=O)N2CCC(C)(C(=O)NCc3ccc(F)cc3F)CC2)cc1	7
CC(C)(C)c1cc(-c2cc(C(F)(F)F)[nH]n2)c2c(c1)C(C)(C)CC2	-87*
Nc1ccc2c(c1)C1(CCOCC1)C(=O)N2c1ccsc1	96
Cn1c(Br)nc2ccccc21	11
O=C(c1ccncc1)N1CCc2c([nH]c3ccccc23)C1c1ccccc1 (stereo not given)	337
COc1ccc(COc2ccc(Cc3cnc(N)nc3N)cc2OC)cc1	-77*
CN1CC(=O)N(c2cccc(F)c2)CC12CCN(C(=O)c1cccs1)C2 (stereo not given)	10
CN1CCCN(CC(=O)N(C/C=C/c2ccccc2)C2CC2)CC1	1
Cc1nc(-c2ccc(F)cc2)sc1CCNS(=O)(=O)c1ccc2c(c1)CCCC2	34
c1cncc(-c2nccn2Cc2ccc(-n3cncn3)cc2)c1	-1
CC(=O)N1C[C@@H]2OCCN(Cc3csc(C)n3)[C@H]2C1	78
Cc1cnc(C)c(-c2cc(O)c3c(c2)CN(CCn2cccc2)CCO3)n1	-30
COc1ccc(C(=O)Nc2ccc(-c3nc(-c4ccc(C)cc4C)co3)cc2)cc1OC	2
Nc1nc(N)c2c(OCc3ccc(C(F)(F)F)cc3)cccc2n1	-74*
CC(C)(C)NC(=O)CCN1CCOCC1	12
c1cc(COCc2cncc3c2CCN(Cc2ccoc2)C3)ccn1	6
COc1cc(-c2ccc(-n3cccn3)cc2)cc(OC)c1OC	23
Cc1nc(Nc2nncs2)cc(C2CCCN2C(=O)c2cnccn2)n1 (stereo not given)	2
OCC1CCN(Cc2cc3n(n2)CCCNC3)CC1	3
O=C(Cc1ccc2c(c1)OCO2)N1CCc2c(cc(-c3ccccc3F)c(=O)n2Cc2ccncc2)C1	21
SMILES	Tgondii IFNg
CC(C)NC(=O)CNCc1cccnc1	-10
COc1ccc(-c2nnc(-c3nc(NC4CCCCC4)c4ccccc4n3)o2)cc1	-23
Cc1noc(C)c1C(=O)Nc1cnn(CC(=O)NC2CCCC2)c1	-2
O=S(=O)(C1CC1)N1CC[C@H]2[C@H]1CCN2c1ncccn1	-5
CN(C)C(=O)CNC(=O)c1ccc2onc(-c3coc(C4CC4)n3)c2c1	68
COc1ccccc1C(=O)N1CCC2(CC1)CN(Cc1ncc[nH]1)CCN2C	19
CN1CC(=O)N(c2ccccc2)CC12CCN(S(=O)(=O)Cc1ccccc1)C2 (stereo not given)	-34
CN(Cc1ncc[nH]1)Cc1ccc(-c2nc3ccccc3n2C)o1	128
CCOC(=O)c1nc(N2CCN(C3CCCCC3)CC2)c2ccccc2n1	4
CCn1c(=O)c(C(=O)Nc2ccccc2OC)c(O)c2ccccc21	70
COCCN1C(=O)N(CCc2ccccc2)C(=O)C12CCN(Cc1ccoc1)CC2	-50
O=C(CC1COCCN1)N1CCc2[nH]nc(C3CCC3)c2C1 (stereo not given)	1
O=C(NCCc1csc(-c2cccc(F)c2)n1)c1cccc(F)c1	-59
CCOC(=O)C1c2ccccc2Oc2ccccc21	23
NC(N)=N/N=C/c1ccc(OS(=O)(=O)c2ccccc2)cc1	-77*
CCS(=O)(=O)N1Cc2cc(-c3ccn[nH]3)ccc2C1c1cnco1 (stereo not given)	11
CC(C)c1nccc(CN2CCN(S(=O)(=O)c3ccccc3)CC2)n1	4
CC(=O)O[C@@]12CO[C@@H]1C[C@H](O)[C@@]1(C)C(=O)[C@H](O)C3=C(C)[C@@H](OC(=O)[C@H](O)[C@@H](NC(=O)OC(C)(C)C)c4ccccc4)C[C@@](O)([C@@H](OC(=O)c4ccccc4)C12)C3(C)C (stereo not given in full)	-83*
CCN1c2cc(C)ccc2-n2cccc2C12CCN(C(=O)Nc1ccc(F)cc1)CC2	-96*
COCC(=O)N1CCn2cc(CN(C)Cc3cccnc3)nc2C1	2
CNC(=O)c1cc(=O)n(CC(=O)Nc2ccc(C)cc2Cl)c2ccccc12	9
COc1cccc(-c2nc3c(s2)CN(S(=O)(=O)c2ccc(CC(C)C)cc2)CC3)c1	-17
CN1C(=O)CC2C1CCN2Cc1cccc(C#N)c1 (stereo not given)	6
CC(C)c1ccc(NC(=O)Cn2ncc3c(N4CCCC4)ncnc32)cc1	-11
CN1CCCN=C1COC(=O)C(O)(c1ccccc1)C1CCCCC1 (stereo not given)	-74*!
SMILES	Tgondii IFNg
Clc1ccc(-c2cn[nH]c2C2CCCNC2)cc1 (stereo not given)	1
O=C(C1CCOC1)N1Cc2nccn2CC(Cn2cncn2)C1 (stereo not given)	-4
CCn1cc(CN(C)Cc2cnn(-c3ccc(F)cc3)c2)cn1	2
O=C(Sc1cccs1)c1cncc(C#Cc2ccccc2)c1	4
CCCN1C(=O)CCc2cc(C(=O)N3CCOCC3)ccc21	-14
CCc1c(C)nn(CC(=O)NCc2nn(C)c3ccc(C)cc23)c1C	-1
c1ccc(-n2ncc3c(NC4CCCCCCCCCCC4)ncnc32)cc1	30
Cn1cnc([N+](=O)[O-])c1Sc1ncnc2nc[nH]c12	-86*
COc1cccc(-c2cc(C(=O)N3CC[C@H](O)[C@@H](O)C3)[nH]n2)c1	1
CN(Cc1cccnc1)C1CCN(C(=O)c2cnccn2)C(C(=O)O)C1 (stereo not given)	8
Cc1[nH]n2c(=O)cc(CSc3nnnn3-c3ccccc3)nc2c1-c1ccc(F)cc1	-93*
CC(C)C1CN(C(=O)Cc2ccccc2)CCC(=O)N1Cc1ccc(F)cc1 (stereo not given)	-19
Cc1nc2cc(C(=O)N3CCC(c4ccc(Nc5ccc(F)cn5)cn4)CC3)ccc2n1C	-13
COc1ccc(C(C)NC(=O)c2cn3c(n2)CCCC3)cc1OC (stereo not given)	110
CCN1c2cc(C)ccc2-n2cccc2C12CCN(C(=O)Nc1ccc(C)c(Cl)c1)CC2	5
COc1c(C)cc(-c2csc(C(N)=O)c2)cc1C	-72*
COc1ccccc1-c1nc(CN(C)S(=O)(=O)c2ccc(C)cc2C)c(C)o1	-104*
COc1cc(C(=O)N2CCCC3(CC2)CN(C)C(=O)O3)ccn1 (stereo not given)	2
Cn1ccnc1SCCNc1cc(N2CCOCC2)ncn1	23
CS(=O)(=O)N1CCc2sc(C(=O)NCc3ccccc3)cc21	-4
CC(C)NC(=O)N1C[C@H]2[C@@H](C(=O)NCc3ccccc3)CCS(=O)(=O)[C@H]2C1	3
Cc1ccc2c(c1)c(Cn1cc(-c3sccc3C)nn1)nn2C	-86*
